Reference: PubChem BioAssay (NCI)
Compounds without any hit were thinned out: in the full panel of roughly 83,000, 20% have a hit.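 For each line, cells grew in 96-well plates with the test compound present at a single concentration for 48 hours.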 The source made the active and inactive calls. The calls were made as follows: active = growth percent below 10; inactive = the rest.

The compounds below were run on IGROV1 ovarian (assay: NCI-60 one-dose screen, 48 h (100 = growth as untreated, 0 = no growth, -100 = all killed)). Details: 10 µM.

SMILES | growth
Cc1cc(C)nc(NS(=O)(=O)c2ccc(N/C(N)=N/c3nccc(-c4ccccc4)n3)cc2)n1 | 38.9% (inactive)
N#Cc1c(NC(=O)c2ccc(C(O)(C(F)(F)F)C(F)(F)F)cc2)sc2c1CCC(=O)C2 | -27.6% (active)
N#Cc1ccc(-c2nn(-c3ccc(C(=O)O)cc3)cc2CNc2cc(Cl)cc(C(F)(F)F)c2)cc1 | 34.7% (inactive)

These compounds were tested on OVCAR-3 ovarian in the same assay as above. Details: 10 µM.

SMILES | growth
O=C(NO)c1ccc(-c2nc3ccc4[nH]ncc4c3c3c2CCCC3)cc1 | -57% (active)
O=C(CNc1nc(-c2ccccc2)cs1)Nc1ccc(Cl)cc1 | -36.6% (active)
COc1cc2c3c(n(CCCN4CCOCC4)c(=O)c2cc1OC)-c1nc2c(cc1C3=O)OCO2 | 8.69% (active)
Cc1ccc(/C=C/C(=O)c2ccc(NC(=O)CSc3nnc(-c4c[nH]c5ccccc45)n3-c3ccccc3)cc2)c(C)c1 | 32% (inactive)
O=C(CN1CCN(c2ncnc3c2cnn3-c2ccccc2)CC1)Nc1nncs1 | -55.6% (active)
CC(=O)Oc1ccccc1C(=O)Oc1ccc(C(=O)/C=C/c2ccncc2)cc1 | 19.5% (inactive)
O=C(NC(=S)N1CCN(c2ncnc3c2cnn3-c2ccccc2)CC1)c1ccc(Cl)cc1 | 48.1% (inactive)
C/C(=N\N=C\c1ccc(N(C)C)cc1)c1ccc2c(c1)Nc1ccccc1S2 | 44.5% (inactive)
COC(=O)C[C@](O)(CCCC(C)(C)O)C(=O)O[C@H]1C(OC)=C[C@@]23CCC(=O)N2CCc2cc4c(cc2[C@@H]13)OCO4 | 94.8% (inactive)
CN1CCN(Cc2ccc(NC(=O)c3cncc(C#Cc4cnc5ccc(N[C@H]6CCOC6)nn45)c3)cc2C(F)(F)F)CC1 | -93.7% (active)
CCOc1ccc(/C=N/NC(=O)Cn2nc(Cc3ccc([N+](=O)[O-])cc3)c3onc(C)c3c2=O)cc1 | -37.5% (active)
CN1CCN(c2ccc(C(=O)/C=C/c3ccc(OC(F)F)cc3)cc2)CC1 | 38.4% (inactive)
COc1ccc(C2N(c3ccc(Br)cc3)N=C(C(C)=O)N2[C@H]2[C@H](OC(C)=O)O[C@H](COC(C)=O)[C@@H](OC(C)=O)[C@@H]2OC(C)=O)cc1 (stereo not given in full) | 73.2% (inactive)
CCOC(=O)C1=C(N)N(c2ccccc2)C2=C(C(=O)CC(C)(C)C2)C1c1ccc(Cl)cc1 (stereo not given) | 51.6% (inactive)
CCCn1c(=O)c2[nH]c(-c3ccc(OCc4nc5ccc(F)cc5[nH]4)cc3)nc2n(CCC)c1=O | 5.45% (active)
Cc1ccc(/C(CSc2nnc(-c3c[nH]c4ccccc34)n2-c2ccccc2)=N/O)cc1 | 14.7% (inactive)
CN1CCN(c2ccc(C(=O)/C=C/c3cc(C(F)(F)F)ccc3Cl)cc2)CC1 | -37.7% (active)
COc1ccc(C(=O)Nc2sc3c(c2C#N)CCC(=O)C3)cc1C(F)(F)F | -6.94% (active)
Cc1ccc(/C=C/C(=O)c2ccc(NC(=O)CSc3nnc(-c4c[nH]c5ccccc45)n3-c3ccccc3)cc2)cc1 | 83.2% (inactive)

SMILES | growth
COc1ccc(Nc2nc(N)n(Cc3cccc(Br)c3)n2)cc1 | 19.6% (inactive)
O=C1CCC(N2Cc3cc(NC(=O)COc4ccccc4)ccc3C2=O)C(=O)N1 (stereo not given) | 85.8% (inactive)
O=C(/C=C/Nc1ccccc1)c1ccc2c(c1)Nc1ccccc1S2 | 91.1% (inactive)
COc1cc2c(c(OC)c1OC)C(=O)CC(c1cccc(NC(=O)c3cccc(N)c3)c1)O2 (stereo not given) | 80.9% (inactive)
Cc1noc2c(Cc3ccc([N+](=O)[O-])cc3)nn(CC(=O)N/N=C/c3ccc(Br)cc3)c(=O)c12 | 50.1% (inactive)
COc1ccc(-c2nc(Nc3ccccc3S(N)(=O)=O)c3ccccc3n2)cc1 | -20.6% (active)
COc1cc(/C=C/C(=O)c2ccc(NC(=O)CSc3nnc(-c4c[nH]c5ccccc45)n3-c3ccccc3)cc2)cc(OC)c1OC | 66% (inactive)
O=C(CSc1nnc(-c2ccc3nc(-c4ccc(Cl)cc4)[nH]c3c2)o1)Nc1ccc(Br)cc1 | -15.9% (active)
Cc1ccn2c(C(=O)c3ccccc3)cc(-c3cc(-c4ccc(N(C)C)cc4)c(C#N)c(N)n3)c2c1 | 58.2% (inactive)
O=C1c2ccccc2C(=O)c2c1c(C(=O)c1ccc(Cl)cc1)n1c2ccc2c3ccccc3ccc21 | 109% (inactive)
Cn1c(O)c(N=Nc2nc(-c3cc4ccccc4oc3=O)cs2)c2cc(Br)ccc21 | 96.4% (inactive)
Cn1cc(-c2cc(N)n3nc(-c4c[nH]c5ccc(Br)cc45)cc3n2)c2cccnc21 | -78.9% (active)
COc1ccc2c3nc4cc(C)c(C)cc4nc3n(CCN(C)C)c2c1 | -47.1% (active)
O=C(CSc1nnc(-c2c[nH]c3ccccc23)n1-c1ccccc1)c1ccc(Br)cc1 | 42.5% (inactive)
OCc1[nH]nc2cc(Nc3ncc4ccc(Br)c(OC5CCC(O)CC5)c4n3)ccc12 (stereo not given) | 2.95% (active)
Cc1cc(C)nc(NS(=O)(=O)c2ccc(N/C(N)=N/c3nccc(-c4ccccc4)n3)cc2)n1 | 86.8% (inactive)
N#Cc1c(NC(=O)c2ccc(C(O)(C(F)(F)F)C(F)(F)F)cc2)sc2c1CCC(=O)C2 | -53.1% (active)
N#Cc1ccc(-c2nn(-c3ccc(C(=O)O)cc3)cc2CNc2cc(Cl)cc(C(F)(F)F)c2)cc1 | 22% (inactive)
